Assay outcomes (PubChem BioAssay)
This is a sample that favours compounds with a hit; in the whole collection about 3.1% have one here.
EWS-Fli inh: blocks EWS/Fli oncoprotein-driven transcription | A673 NR0B1-luciferase reporter, viability-normalised | inhibition, % at 12.6 µM | 350,000 tested, 0.67% active;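 active means mean inhibition of at least 50% after viability correction, with every replicate also passing that limit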;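 further: firefly luciferase signal divided by Alamar Blue viability fluorescence both relative to DMSO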
PAX8 reporter: inhibitors of PAX8 transcriptional activity in RMG-I cells | AID 652154 | inhibition, % at 12.6 µM | RMG-I TPO-luciferase reporter, SteadyGlo, 24 h | 360,000 tested, 1.2% active;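 active means mean replicate inhibition at least 60% with every replicate also reaching 60%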;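 further: luciferase light reporting Pax8 driven TPO promoter activity; plate controls were median of neutral control wells for no effect and mitoxantrone controls for full effect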
Env fusion inh: inhibitors of HIV Env-mediated cell fusion | HeLa-JRFL Env/CEM21 cell fusion, luciferase | inhibition, % at 12.3 µM | 360,000 tested, 1.1% active | AID 651610;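 active means mean replicate inhibition score of at least 50 and every replicate individually at or above 50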;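 further: 0% = plate neutral controls and 100% = maraviroc near 300 nM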
miR122 inh: blocks miR-122 activity in Huh7 sensor cells. AID 602342. activation (reporter increase), % at 12.5 µM. 340,000 tested, 0.3% active. Huh7 miR-122 Renilla luciferase sensor, 48 h; neutral wells = 0, positive control = 100;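 active means mean replicate activation score at least 90 and every replicate individually at or above 90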;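 further: higher luciferase means less miR-122 activity so hits act as miR-122 inhibitors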
INS-1E GSIS act: GLuc luminescence reporter in INS-1E cells, primary screen for activators of glucose-dependent secretion of insulin; activation, % at 16.6 µM; INS-1E GLuc reporter insulin secretion, 2-3 h; 370,000 tested, 0.61% active; AID 743287;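 active means lowest replicate activation of at least 40%, so every replicate reaches that level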;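 further: 0% = median of neutral control wells and 100% = median of IBMX positive control wells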
Statin myotox sup: suppressors of simvastatin-induced myotoxicity in C2C12 myotubes | ATP luminescence, 48 h; scaled: DMSO 0, geranylgeraniol control 100 | rescue of ATP level, % at 7.49 µM | 330,000 tested, 0.78% active;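 active means mean ATP rescue above about 67%, or every replicate alone reaching that limit, limit read from the data, passing the limit was not always enough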;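 further: myotubes were challenged with 10 µM simvastatin during compound exposure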
Numbers without * were called inactive; ? = inconclusive; · = no result given; [ ] = dose if it differs, or a comment.

SMILES	EWS-Fli inh	PAX8 reporter	Env fusion inh	miR122 inh	INS-1E GSIS act	Statin myotox sup
C[C@@H]1CN(C)C(=O)c2ccccc2O[C@@H]1CN(C)C(=O)OC(C)(C)C	·	·	·	·	0.9	·
COc1ccc(-c2ccc([C@H]3[C@H](CO)N4CCCCN(C(=O)NC(C)C)C[C@@H]34)cc2)cc1	-4.8	-6.3	·	2.4[16.7 µM]	-14.1	38.9
Cc1ccc(S(=O)(=O)N2C[C@H]3[C@H]4C(=O)N(Cc5ccccc5)C(=O)[C@H]4CC(=O)[C@H]3[C@@H]2c2ccccc2Cl)cc1	-5.9	-2.7	60.0*	4.0	-6.4	-8.2
C[C@H]1CN([C@@H](C)CO)C(=O)Cc2cc(NC(=O)Nc3ccc(C(F)(F)F)cc3)ccc2O[C@H]1CN(C)C(=O)Nc1ccc(F)cc1	-1.3	-1.1	-24.3[16.7 µM]	1.1[16.7 µM]	-8.4	83.0*
CCCCN(Cc1cc2cc(OC)ccc2[nH]c1=O)C(=O)COc1ccccc1	·	·	·	4.7	6.3	-8.1
COc1ccc(S(=O)(=O)N(C)C[C@@H]2OCCCC[C@@H](C)Oc3ccc(NS(=O)(=O)c4c(C)noc4C)cc3C(=O)N([C@@H](C)CO)C[C@H]2C)cc1	-0.7	-15.4	-17.5[16.7 µM]	-16.6[16.7 µM]	-24.7	·
CC(C)c1ccc(NC(=O)C2CC(=O)N=C(N)S2)cc1 (configuration not stated)	·	-14.4	-36.8	0.7	·	138.2*
C[C@@H]1CN([C@@H](C)CO)C(=O)c2cccc(NS(=O)(=O)c3cccs3)c2O[C@@H]1CN(C)Cc1ccncc1	0.1	·	·	2.9[16.7 µM]	-2.9	-2.8
C[C@H]1CCCCO[C@@H](CN(C)Cc2ccc(C(=O)O)cc2)[C@@H](C)CN([C@@H](C)CO)C(=O)c2cc(NC(=O)c3ccncc3)ccc2O1	-10.9	1.9	-16.0[16.7 µM]	8.7[16.7 µM]	17.2	·
O=C(CN1CCN(c2ccccn2)CC1)Nc1ccc(F)cc1	·	·	·	-5.0	·	115.7*
CN(C)c1ccc2c(c1)[C@@H]1C[C@H](CC(=O)NCc3ccc(-c4ccccc4)cc3)O[C@@H](CO)[C@@H]1O2	4.2	14.3	80.5*[16.7 µM]	1.4[16.7 µM]	-12.0	-10.9
CCOC(=O)c1nc(NCc2cccnc2)c2ccccc2n1	·	·	-11.8	-0.5	46.0*	0.9
COc1ccc2c3c(n(C)c2c1)[C@H](CO)N(C(=O)C1CCOCC1)CC31CCN(Cc2cccc(F)c2)CC1	29.9	·	55.1*[16.7 µM]	·	-16.2	·
C[C@@H]1CN([C@@H](C)CO)S(=O)(=O)c2ccc(/C=C/c3ccccc3)cc2O[C@H]1CN(C)C(=O)c1ccccc1	31.3	70.9*	-12.8[16.7 µM]	19.3[16.7 µM]	-8.4	-17.3
CN(C)c1nc(=NCc2cccs2)ss1	-7.9	-20.2	-29.2	·	71.5*	·
CCOc1ccc(S(=O)(=O)NCc2cccnc2)cc1NC(=O)c1ccccc1	-12.5	-27.8	·	3.9	1.0	1.3
COc1ccc(CNC(=O)CCn2c(=O)oc3ccccc32)c(OC)c1	-12.4	0.8	-4.8	3.6	58.3*	6.2
CCc1nc(OCc2ccccc2)c2sc3nc4c(cc3c2n1)COC(C)(C)C4	·	·	14.3	5.0	·	7.7
CCOC(=O)c1sc(Nc2nc3c(OC)cccc3s2)nc1C	·	·	-147.8	6.6	·	106.2*
C[C@H]1CN([C@@H](C)CO)C(=O)Cc2cc(NC(=O)Cc3ccccc3)ccc2O[C@@H]1CN(C)C(=O)Nc1ccc(C(F)(F)F)cc1	-9.2	·	-11.1[16.7 µM]	-4.0[16.7 µM]	-1.4	-10.6
COc1ccc(C2C(C(=O)OCC(=O)Nc3ccc(C)cc3)CCC(=O)N2c2ccc(OC)cc2)cc1 (configuration not stated)	·	·	·	-0.4	·	95.3*
CCCNC(=O)C[C@H]1CC[C@H]2[C@@H](COc3ccc(NC(=O)NCC)cc3C(=O)N2C)O1	-1.3	-0.1	-2.2[16.7 µM]	1.9[16.7 µM]	8.5	23.7
O=C(C1CC1)N1CC2(C1)[C@H](c1ccccc1)[C@@H](CO)N2Cc1nccs1	-3.0	2.3	·	·	-6.3	·
Cc1ccc(N(C(=O)Cc2cccs2)C(C(=O)NC2CCCCC2)c2ccccn2)cc1C (configuration not stated)	·	13.1	82.3*	·	-19.4	·
COCCNC(=O)C[C@H]1C=C[C@@H](NC(=O)NC2CCCCC2)[C@H](CO)O1	-6.7	-1.1	-5.3[16.7 µM]	-1.1[16.7 µM]	37.8	3.4
SMILES	EWS-Fli inh	PAX8 reporter	Env fusion inh	miR122 inh	INS-1E GSIS act	Statin myotox sup
Cc1ccc(S(=O)(=O)Nc2ccc3c(c2)CC(=O)N([C@@H](C)CO)C[C@@H](C)[C@H](CN(C)S(=O)(=O)c2cccs2)O3)cc1	11.9	-17.8	5.3[16.7 µM]	34.8[16.7 µM]	-25.1	-11.3
C[C@@H]1CN([C@H](C)CO)C(=O)c2cc(NS(=O)(=O)c3ccc(Cl)cc3)ccc2O[C@@H]1CN(C)Cc1ccncc1	9.6	1.3	11.9[16.7 µM]	12.8[16.7 µM]	-8.7	-19.8
COc1ccc(OC)c(Nc2nc(N)nc(CCl)n2)c1	?	118.0*	5.4	-31.8	·	-4.9
CC(=O)c1cccc(NC(=O)CCC(=O)Oc2ccc(C)cc2)c1	-0.7	10.7	6.0	-7.1	222.4*	3.0
COC(=O)C1=C(C)N(Cc2cccc(C(F)(F)F)c2)C(=NCc2ccc3c(c2)OCO3)NC1c1ccc(F)cc1 (configuration not stated)	0.1	-24.8	14.0	·	32.4	·
COC(=O)C[C@H]1C[C@H]2c3cc(NS(=O)(=O)c4ccc(F)cc4)ccc3O[C@H]2[C@H](CO)O1	3.6	-8.4	-5.1[16.7 µM]	-0.2[16.7 µM]	-4.5	9.1
C#CCN(C[C@@H]1[C@@H](OC(=O)NCc2ccco2)[C@@H](OC(=O)NCc2ccco2)Cn2c(=O)n(CCCCCC)c(=O)n21)S(=O)(=O)c1ccc(C)cc1	0.1	34.5	23.6	-11.8	-15.1	-4.1
C/C(=C\CNc1ncnc2nc[nH]c12)CO	2.0	·	·	-7.3	4.2	12.2
O=S(=O)(c1ccccc1)N1CCC(O)(CSc2ccc(Cl)cc2)CC1	·	·	61.1*	-12.5	·	·
Cc1csc(NC(=O)CCS(=O)(=O)c2ccc(Br)cc2)n1	·	·	·	1.0	·	·
COc1cc(C(=O)Nc2cc(C(F)(F)F)ccc2N2CCOCC2)ccc1OCC(=O)N1CCOCC1	2.2	0.2	·	·	50.1*	·
Cc1ccccc1N1CCN(c2ncnc3c2cnn3Cc2ccc(Cl)cc2)CC1	·	·	·	·	·	31.8
CCOc1nc(Nc2ccccc2F)nc(OCC)n1	-3.7	-44.3	2.3	7.4	62.2*	7.1
C[C@@H]1CN([C@H](C)CO)S(=O)(=O)c2ccc(-c3cccc(F)c3)cc2O[C@H]1CN(C)S(=O)(=O)c1ccccc1	10.6	·	35.3[16.7 µM]	4.1[16.7 µM]	-12.2	-41.5
C[C@H](CO)N1C[C@H](C)[C@H](CN(C)C)Oc2ncc(-c3ccc(C(=O)N(C)C)cc3)cc2C1=O	-2.7	·	-8.4[16.7 µM]	29.1[16.7 µM]	2.2	6.9
C[C@@H]1CN([C@@H](C)CO)C(=O)c2cc(NC(=O)CCN3CCOCC3)ccc2O[C@@H]1CN(C)S(=O)(=O)c1cccs1	1.2	-11.0	-15.4[16.7 µM]	-12.2[16.7 µM]	11.2	2.9
CCOc1ccc(Cl)cc1/C=N/NC(=O)c1ccccc1	·	6.0	6.8	·	12.5	·
